Out of some 1,300 compounds screened, about 25 (2%) were called active. The sample holds actives, similar compounds and a random draw of the others, so the mix is not that of the screen. No rule for the calls is given here.
Biological target: Estrogen receptor (Homo sapiens) (UniProt P03372)
Test: ERα coactivator peptide binding inhibitors, primary screen, biochemical, LOPAC library, TR-FRET (AID 694);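 also: receptor was agonist-bound with estradiol present during the assay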
Conditions: TR-FRET ERalpha-coactivator peptide binding, stronger effect = higher value

Sequence of Estrogen receptor (Homo sapiens) (P03372 whole entry, looked up): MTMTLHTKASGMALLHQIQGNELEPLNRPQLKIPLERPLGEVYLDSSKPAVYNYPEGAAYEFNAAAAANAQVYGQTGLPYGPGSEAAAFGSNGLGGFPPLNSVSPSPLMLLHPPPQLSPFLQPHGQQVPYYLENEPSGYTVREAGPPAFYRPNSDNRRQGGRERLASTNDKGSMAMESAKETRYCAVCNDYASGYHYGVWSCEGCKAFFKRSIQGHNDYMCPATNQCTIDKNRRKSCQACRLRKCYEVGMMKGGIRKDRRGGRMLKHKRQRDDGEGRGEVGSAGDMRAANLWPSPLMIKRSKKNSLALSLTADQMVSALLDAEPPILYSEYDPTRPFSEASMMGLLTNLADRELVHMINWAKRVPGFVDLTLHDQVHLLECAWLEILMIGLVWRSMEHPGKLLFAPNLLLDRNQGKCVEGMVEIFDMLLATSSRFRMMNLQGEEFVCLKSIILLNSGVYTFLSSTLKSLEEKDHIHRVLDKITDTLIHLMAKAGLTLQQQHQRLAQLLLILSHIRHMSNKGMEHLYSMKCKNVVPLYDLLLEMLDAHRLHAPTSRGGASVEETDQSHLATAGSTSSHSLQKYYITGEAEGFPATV

Structure (SMILES)	inhibition (at 45 µM)	inhibition (inhibition, at 15 µM)
CC(C)(C)c1onc(OCP(=O)(O)O)c1CC(N)C(=O)O (configuration not stated)	-28.3% (inactive)	-2.65%
N=C(N)c1ccc(OCCCCCOc2ccc(C(=N)N)cc2)cc1 (tested in a mixture with another compound)	3.73% (inactive)	1.26%
OC[C@H]1O[C@@H](n2cnc3cncnc32)[C@H](O)[C@@H]1O	-0.26% (inactive)	-1.71%
CN(C)CCOC(c1ccccc1)c1ccccc1	0% (inactive)	1.48%
Oc1cc(O)c2c(c1)O[C@H](c1ccc(O)c(O)c1)[C@@H](O)C2	26.6% (inactive)	10.3%
CCCCCCCC/C=C\CCCCCCCC(=O)NCCO	7.02% (inactive)	9.1%
CC(=O)[C@H]1CCC2C3CC=C4C[C@@H](OS(=O)(=O)O)CC[C@]4(C)C3CC[C@@]21C (some centres not stated)	0.32% (inactive)	0.94%
N=c1nc(N2CCCCC2)cc(N)n1O	2.01% (inactive)	-3.53%
CCCCN1CCC(COC(=O)c2cc(Cl)c(N)c3c2OCCO3)CC1	-8.8% (inactive)	-4.44%
Cc1cc2c(cc1Cl)N(C(=O)Nc1ccnc3ccccc13)CC2	-4.11% (inactive)	1.97%
Cc1cccc(C)c1NC(=O)C[N+](C)(C)C	0.37% (inactive)	-1.43%
N.N.N.N.N.N.N.N.N.N.N.N.N.N.O.O.[Cl-].[Cl-].[Cl-].[Cl-].[Cl-].[Cl-].[Ru+4].[Ru+5].[Ru+5]	100% [fluorescence artefact?] (active)	99.8%
N=c1ccn2c(n1)OC1[C@@H](O)[C@@H](CO)O[C@H]12 (some centres not stated)	-2.34% (inactive)	1.25%
O=c1c2ccccc2nc2n1CCc1c-2[nH]c2ccccc12	2.93% (inactive)	1.11%
O=C(O)CNC(=O)C(CS)Cc1ccccc1 (configuration not stated)	-3.83% (active)	50.5%
Nc1ncn([C@@H]2O[C@H](CO)[C@@H](O)[C@H]2O)c(=O)n1	-1.93% (inactive)	-4.32%
CC(=O)N1CCN(c2ccc(OC[C@H]3CO[C@](Cn4ccnc4)(c4ccc(Cl)cc4Cl)O3)cc2)CC1	-0.23% (inactive)	1.67%
COc1cc(C(=O)OCCCN2CCCN(CCCOC(=O)c3cc(OC)c(OC)c(OC)c3)CC2)cc(OC)c1OC	-2.88% (inactive)	-1.75%
Cn1cc(C(F)(F)F)nc1-c1ccc(OCC(O)CNCCOc2ccc(O)c(C(N)=O)c2)cc1 (configuration not stated)	-4.07% (inactive)	-6.05%
Cc1cc(C)c(NC(=O)C[C@H](CC(=O)O)c2cccc3ccccc23)c(C(=O)N2CCC3(CCCC3)CC2)c1	4.81% (active)	53%
N#C/C(=C\c1ccc(O)c(O)c1)C(=O)NCCCNC(=O)/C(C#N)=C/c1ccc(O)c(O)c1	51.7% (inactive)	37.2%

Structure (SMILES)	inhibition (at 45 µM)	inhibition (inhibition, at 15 µM)
C=CC[C@H](N)C(=O)O	-2.53% (inactive)	-5.06%
CCCCCC(O)CCCC(=O)O (configuration not stated)	-5.09% (inactive)	11.3%
NCCNS(=O)(=O)c1cccc2cnccc12	-4.68% (inactive)	-3.64%
COc1cc(=O)n(C)c2c(OCC(O)C(C)(C)O)cccc12 (configuration not stated)	-4.43% (inactive)	3.61%
N#C/C(=C\c1ccc(O)c(O)c1)C(=O)c1ccc(O)c(O)c1	59.5% [fluorescence artefact?] (active)	57.3%
NC(N)=NCCC[C@H](N)C(=O)O	-2.21% (inactive)	-4%
NCCC(=O)NCCc1cnc[nH]1	-9.27% (inactive)	2.24%
Nc1ncnc2c1ncn2[C@@H]1O[C@H](C(=O)NC2CC2)[C@H](O)C1O (some centres not stated)	-7.62% (inactive)	-0.92%
OCC1NCC(O)C(O)C1O (configuration not stated)	-2.36% (inactive)	-2.41%
NC(CO)C(=O)NNCc1ccc(O)c(O)c1O (configuration not stated)	90.3% [fluorescence artefact?] (active)	63.1%
C[C@@H](NC(=O)/C(C#N)=C/c1ccc(O)c(O)c1)c1ccccc1	2.49% (inactive)	3.07%
OC[C@H]1O[C@@H](n2cnc3c(NC4CCCC4)ncnc32)C(O)[C@H]1O (some centres not stated)	-0.88% (inactive)	3.03%
NCCNC(=O)c1ccc(Cl)cc1	-1.66% (inactive)	0.74%
CN(C)CCCCSC(=N)N	-2.28% (inactive)	0.11%
CC(C)C[C@H](NC(=O)[C@@H](O)[C@H](N)Cc1ccccc1)C(=O)O	-3.72% (inactive)	0.08%
CSc1ccc2c(c1)N(CCC1CCCCN1C)c1ccccc1S2 (configuration not stated)	13.6% (inactive)	10.5%
Cn1cnc2c(NCc3ccccc3)nc(NCCO)nc21	3.75% (inactive)	1.76%
COC(=O)[C@H]1[C@H]2C[C@H]3c4[nH]c5ccccc5c4CCN3C[C@H]2CC[C@@H]1O	1.18% (inactive)	3.29%
Cc1nc(N=Nc2ccc(S(=O)(=O)O)cc2S(=O)(=O)O)c(COP(=O)(O)O)c(C=O)c1O	-1.62% (inactive)	2.87%
O=C(/C=C/c1ccc(O)cc1)c1ccc(O)cc1O	10.8% (inactive)	-3.98%

Reference: PubChem BioAssay AID694 (Emory University Molecular Libraries Screening Center, 2007)
